From PubChem BioAssay (Tox21) come the findings set out here.

Each structure is given as a SMILES string. Records with an inconclusive call do not appear. Activity calls are given as the source filed them. The call rests on the fitted dose curve; in most records, active means well fitted cell-killing curve with a large enough effect in the repeat runs; inconclusive means weak or mixed curves, or effect the other way; inactive means flat fitted curve, though single readings scatter. Where a SMILES comes first, the peptide text is derived from it. [ ]: non-standard residue; d: D form. pGlu = O=C1CC[C@@H](C(=O)O)N1
On the % scale 0 is the no-effect control and ±100 the full control effect.

This test can be described thus: qHTS assay to identify small molecule antagonists of the constitutive androstane receptor (CAR) signaling pathway - cell viability counter screen (AID 1224837). Further: nearly all actives have a fitted effect of over 45% in size. To be noted: HepG2-CYP2B6-hCAR viability, CellTiter-Fluor, 23 h, co-treated with 50 nM CITCO; series mostly up to 92.4 µM; activity change, negative = cytotoxicity: at the top concentration. The gist of the method:
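Read-out: CellTiter-Fluor fluorescence after 23 hr at 37 C/5% CO2. Cells: HepG2 double-stable for hCAR and CYP2B6-2.2kb. Compounds tested at 15 concentrations in the presence of CITCO, final concentration 50 nM.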
In the case of `CCCCCCC#CC(=O)OC`, the “activity change, negative = cytotoxicity” value is 0.0736% (inactive).
With `O=C(O)CCSCCC(=O)O` the figure was 3.76% (inactive); with `O=Cc1cccc(Br)c1`, 2.25% (inactive); with `Cc1ccc(C(=O)c2ccc(CC(=O)O)n2C)cc1`, 3.76% [at 42.5 µM] (inactive).
In the case of `CCCCCCCCCCCCCCCCCCO` it was 1.1% [at 42.5 µM] (inactive); in that of `CCN(C=O)CC`, 0.63% (inactive).
Turning to `COc1ccc2cc1Oc1cc3c(cc1OC)CC[N+](C)(C)[C@H]3Cc1ccc(cc1)Oc1c(OC)c(OC)cc3c1[C@@H](C2)[N+](C)(C)CC3`, the “activity change, negative = cytotoxicity” value was -0.667% [at 42.5 µM] (inactive).
With `Cc1ccc(C(=O)c2ccccc2)cc1` the figure was 0.445% (inactive).
For the compound `CC(C)C[C@@H](N)C(=O)O`, the activity change, negative = cytotoxicity is 0.137% [at 19 µM] (inactive).
With `O=C(O)CC(C(=O)O)S(=O)(=O)O` (centres undefined) the figure was 6.04% (inactive); with `CC1(C)OC[C@@H](COC(=O)CCc2ccc(OC[C@@H](O)CNCCNC(=O)N3CCOCC3)cc2)O1`, 2.47% [at 42.5 µM] (inactive); with `CC(CC=O)CC(C)(C)C` (centres undefined), 4.86% (inactive).
For `NC(CCC(=O)O)C(=O)O` (centres undefined), the “activity change, negative = cytotoxicity” value is -0.191% (inactive).
With `CCOC(=O)C(=O)CCCCCCl` the figure was 0.109% [at 42.5 µM] (inactive).
On to `Clc1cc(Cl)cc(Cl)c1`, for which the “activity change, negative = cytotoxicity” value was -0.441% (inactive).
With `CO/N=C(\C(=O)N[C@@H]1C(=O)N2C(C(=O)O)=C(CSc3nc(=O)c(O)nn3C)CS[C@H]12)c1csc(N)n1` the figure was 6.39% [at 42.5 µM] (inactive); with `CCNC(=O)[C@@H]1CCCN1C(=O)[C@H](CCCN=C(N)N)NC(=O)[C@H](CC(C)C)NC(=O)CNC(=O)[C@H](Cc1ccc(O)cc1)NC(=O)[C@H](CO)NC(=O)[C@H](Cc1c[nH]c2ccccc12)NC(=O)[C@H](Cc1cnc[nH]1)NC(=O)[C@@H]1CCC(=O)N1` ([pGlu]HWSYGLRP-NHEt), 3.99% [at 42.5 µM] (inactive).
In the case of `CCCO[Si](OCCC)(OCCC)OCCC` it was 0.451% (inactive); in that of `CCCCCCCCCCCCSC`, 1.77% (inactive).
